Screening results from PubChem BioAssay.
SMN2 splice up – enhancers of SMN2 splice variant expression; HEK293 SMN2-luciferase splicing reporter, luminescence, 30-36 h; 2.8% of 210,000 active; Potency, µM (series often up to 46.1 µM), hits mostly activators; also: nearly all actives have a fitted effect of over 55% in size
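HEK293 cells carry an SMN2 […]–luciferase reporter in which exon 7 inclusion puts luciferase in frame. Cells were plated 10-12 h before compound addition, then incubated 30-36 h at 37C. ONE-Glo luminescence was read; sodium butyrate at 4.5 mM final served as control.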
Rab9 prom act – Rab9 promoter activation. Huh7 Rab9 promoter-luciferase reporter, luminescence, 24 h. 2.8% of 320,000 active. Potency, µM (top dose mostly 9.22 µM), actives largely listed as activators; also: nearly all actives have a fitted effect of over 60% in size
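Cell-based reporter: Huh7 stable for Rab9 promoter-driven luciferase, plated in reduced-serum medium with 10% FBS at 1500 cells/well, compound-treated 24 h at 37 °C, luminescence read after 10 min reagent.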
ELG1 genotoxic – induces genotoxicity in HEK293T cells with luciferase-tagged ELG1. Potency, µM (titrated, usually from 46 µM), actives largely listed as activators. 1.3% of 330,000 active. HEK293T ELG1-luciferase reporter, luminescence, 16 h; also: nearly all actives have a fitted effect of over 60% in size
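Step 1: seed 2,000 HEK293T ELG1-luciferase cells per well. Step 2: add compound or DMSO, incubate 16 hr at 37 °C. Step 3: ONE-Glo, 30 min at room temperature, read luminescence.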
FLuc modulator – firefly luciferase modulation, counter-screen for miR-21 project | P08659 | 6.9% of 360,000 active | purified FLuc, Km substrates, luminescence inhibition | AID 588342 | Potency, µM (highest dose often 57.5 µM), usual class: inhibitors; also: nearly all actives have a fitted effect of over 55% in size
Target sequence (P08659 whole entry, looked up): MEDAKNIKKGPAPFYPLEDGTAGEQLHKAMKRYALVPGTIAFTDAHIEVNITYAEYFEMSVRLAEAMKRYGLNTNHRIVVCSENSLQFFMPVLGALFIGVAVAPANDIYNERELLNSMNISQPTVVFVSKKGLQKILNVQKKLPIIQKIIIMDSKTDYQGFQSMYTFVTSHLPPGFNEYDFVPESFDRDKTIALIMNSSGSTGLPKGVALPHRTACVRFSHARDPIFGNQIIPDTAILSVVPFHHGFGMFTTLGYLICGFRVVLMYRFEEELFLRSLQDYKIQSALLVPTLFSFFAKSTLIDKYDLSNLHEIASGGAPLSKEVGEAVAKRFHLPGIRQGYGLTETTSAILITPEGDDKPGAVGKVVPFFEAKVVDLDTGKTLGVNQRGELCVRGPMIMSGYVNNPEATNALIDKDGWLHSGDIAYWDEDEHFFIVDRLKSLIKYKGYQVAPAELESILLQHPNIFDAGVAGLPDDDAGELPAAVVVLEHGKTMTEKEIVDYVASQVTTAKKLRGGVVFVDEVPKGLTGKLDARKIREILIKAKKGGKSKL
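Biochemical qHTS of compounds, final roughly 60 µM downward over six points, against 10 nM purified firefly luciferase using Km concentrations of substrates (10 uM D-luciferin, 10 uM ATP) in Tris acetate pH 7.5 buffer; luminescence output.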
uPA surface inh – cell surface uPA generation inhibition. cell surface uPA generation assay, qHTS. Potency, µM (series often up to 38.3 µM), hits mostly inhibitors. 0.31% of 330,000 active; active = well fitted inhibition curve with a large enough effect; inconclusive = small, poorly fitted or top-dose-only effect; inactive = no such curve, though single readings can be large or run the other way; tested in mouse RAW 264.7 cells; also: nearly all actives have a fitted effect of over 55% in size
NPC1 prom act – activates the NPC1 promoter | Huh7 NPC1 promoter luciferase reporter, 24 h | AID 485313 | 2.4% of 320,000 active | Potency, µM (highest dose often 9.22 µM), hits mostly activators; also: nearly all actives have a fitted effect of over 60% in size
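NPC1 promoter–luciferase Huh7 cells; 24 h compound; luminescence.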
Numbers stand for hits; - = inactive; ? = inconclusive; . = no result shown; [ ] = remark or other dose. An excerpt weighted towards active compounds, which were near 7.3% of everything screened. Unless noted, calls follow the shape of the dose curve; as a rule, active = well fitted curve in the direction sought with a large enough effect; inconclusive = small, poorly fitted or top-dose-only effect, or another doubt; inactive = no such curve, though single readings can be large; an effect the other way counts as inactive or inconclusive.

SMILES	SMN2 splice up	Rab9 prom act	ELG1 genotoxic	FLuc modulator	uPA surface inh	NPC1 prom act
COc1ccc(CN=C(C)c2c(C(F)(F)F)[nH]n(-c3nc4ccccc4s3)c2=O)cc1	-	4µM	15µM	6.7µM	-	?
CCOc1ccccc1NC(=O)CSc1ncc2c(n1)-c1ccccc1N(CC)S2(=O)=O	.	.	.	-	.	.
O=C(COc1ccc2c(c1)OCO2)Nc1ccc(Cl)cn1	.	3.5µM	?	13µM	-	2µM
Fc1ccc2[nH]c3c(N4CCc5ccccc5C4)ncnc3c2c1	.	-	-	-	-	-
COc1ccc(CCNC(=O)CCc2c(C)nc3c4cccnc4nn3c2C)cc1OC	-	.	.	-	.	.
Cc1ccc(-c2nc3ccccc3[nH]2)cc1NC(=O)/C=C/c1ccco1	-	?	-	8.49µM	-	-
N/C(=N\OC(=O)c1ccco1)c1ccc(Br)cc1	-	?	?	6.75µM	-	?
Cc1ccc(/C=N/Nc2ccc(F)cc2)s1	.	-	-	?	-	-
Cc1ccc(Nc2nnc(SCC(=O)Nc3ncc(S(=O)(=O)c4ccc([N+](=O)[O-])cc4)s3)s2)cc1	-	-	?	2.4µM	-	-
CCCCN1CN=C(Nc2nc3ccccc3o2)NC1	-	3.5µM	?	?	-	?
c1ccc(-c2noc(-c3ccc4ccccc4c3)n2)cc1	-	-	?	0.27µM	-	-
O=C1CN(C(=O)c2ccc(S(=O)(=O)N3CCCC3)cc2)C(c2ccc(F)cc2)c2cc(F)ccc2N1 (centres undefined)	-	.	.	-	.	.
Cc1cnc(NC(=O)CSc2ccccc2)s1	-	-	?	?	.	-
COc1ccc(C(=O)N2CCC3(CCCN(Cc4cc(C(F)(F)F)cc(C(F)(F)F)c4)C3)CC2)cc1	-	.	.	.	.	.
COc1ccc(OC)c2sc(N3CCCCC3)nc12	?	-	18.4µM	19µM	-	-
COCCn1c(=O)c(-c2cccs2)nc2cnc(OCc3ccccc3)nc21	-	.	.	.	.	.
O=C(O)c1cc2c(ccc3ccccc32)o1	.	-	-	16.9µM	-	-
CCOC(=O)c1c(NC(=O)c2cc3nc(-c4ccc(OC)cc4)cc(C(F)(F)F)n3n2)sc2c1CCC(C)C2 (centres undefined)	.	.	.	-	.	.
Cc1cc(C(=O)N/N=C\c2cc(C(C)(C)C)ccc2O)n[nH]1	.	-	?	24µM	?	-
NC(=O)C1CC(=O)N(c2ccc(OCc3ccc(F)cc3)cc2)C1 (centres undefined)	.	?	18µM	?	-	2.5µM
COc1cccc(/C=C2/SC(=O)N(C)C2=O)c1OCc1ccc(C(=O)O)cc1	.	-	-	-	-	-
COc1cccc(NC(=O)Cc2nc(-c3ccccc3)sc2-c2ccc(C)cc2)c1	-	-	-	15µM	-	-
CSc1cccc(NC(=O)COc2ccccc2C)c1	-	-	-	15.1µM	-	-
COc1ccccc1NC(=S)NNC(=O)c1cc(C)nn1C	-	-	-	?	-	-
Cc1ccc(S(=O)(=O)NCCCN2CCCC2)cc1	.	-	-	-	-	-
SMILES	SMN2 splice up	Rab9 prom act	ELG1 genotoxic	FLuc modulator	uPA surface inh	NPC1 prom act
CCn1c(CC2C(=O)N(C)c3ccccc32)nc2ccccc2c1=O (centres undefined)	-	.	.	-	.	.
O=C(NCc1ccc(F)cc1)C(=O)NCC(c1ccc2c(c1)OCO2)N1CCOCC1 (centres undefined)	.	.	.	-	.	.
CCCn1c(=N)c(C(=O)NC2CCCC2)cc2c(=O)n3cc(C)ccc3nc21	-	.	.	-	.	.
O=C(Nc1nc2c(s1)CCCC2)c1cccnc1	.	?	2.1µM	12µM	.	2.5µM
COc1ccccc1CN1CCC2(CC1)CCN(S(=O)(=O)c1ccccc1)CC2	-	.	.	.	.	.
CC(=O)Nc1c(C)nn(-c2ccccc2)c1N1CCC(C(=O)Nc2ccc(Cl)cc2C)CC1	.	.	.	-	.	.
CCc1nnc(NS(=O)(=O)c2ccc(NC(=O)c3ccc(Br)cc3)cc2)s1	.	-	-	26.9µM	-	-
COC(=O)CSc1n[nH]c(-c2ccncc2)n1	-	-	-	-	-	-
COc1ccc(NC(=O)c2cccnc2)cc1	.	-	-	-	-	-
Cc1[nH]c2ccccc2c1/C=N/NC(=O)c1ccc(N)cc1	.	-	-	12µM	-	-
COc1ccccc1-c1cc(-c2cc(Cl)ccc2O)n[nH]1	-	-	-	-	-	-
